Target: LRRC1
Experiment: pooled miR-30 sensor sort-seq; sequence = guide strand
Conditions: shRNA
Further: reference of the scale not given here.

| Sequence | sensor-assay potency score (higher = more potent) |
| --- | --- |
| TTTCTGTAAGAACTAACTCAGT | -0.926 |
| TTGACAGCACGCTCGTTCCAGG | -1.01 |
| TTTTCTGTAAGAACTAACTCAG | -0.115 |
| TAGCTGGAAAAATTGCTCGGGC | -0.498 |
| TTTCGTAATTTGACTAGCTGGA | 0.0536 |
| TTCTTCTAGTCTTCGCAGCTGG | -0.37 |
| TTGCCTGTGACACCTCTGCAGG | -1.09 |
| TCTCTTGACAAGTAGGTTCAGA | -0.443 |
| TCTGTTGACAGCACGCTCGTTC | 0.237 |
| TTTTGTTTGAGTCCAGTCCTTT | -0.559 |
| TTCTAGTCTTCGCAGCTGGGTA | -0.92 |
| TAGTTTTCCAATGCCATCCGGA | -0.337 |

Target: LRRC45
Experiment: as above
Conditions: shRNA

| Sequence | sensor-assay potency score (higher = more potent) |
| --- | --- |
| TTCAGCTCAGCTGACATGCTGG | -0.387 |
| TAGACTCCCGCTCTGCAGCTTC | -0.306 |
| TGACATGCTGGTCATCTCCTGC | -0.943 |
| TGACTGATCTGGTTGTTGCGGA | 0.13 |
| TTATCAATAGTCTCCATCAAGT | -1.42 |
| ATGCTGGTCATCTCCTGCCTGG | -1.52 |

— the OligoGym collection
